Screening data as filed in PubChem.
HT1080-NT tox = kills 2HG-producing HT-1080-NT fibrosarcoma cells. HT-1080-NT fibrosarcoma viability, CellTiter-Glo ATP luminescence, 48 h. hit rate 1.6% among 360,000. Potency, µM (highest dose often 46.1 µM), inactives show at the top dose activity, negative = less viability, usual class: cytotoxic;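 note: NT is the 2HG producing partner of a matched IDH1 knockdown line; potency is the fitted concentration of half-maximal effect; 0% = DMSO-treated cells and -100% = media-only wells without cells; nearly all actives have a fitted effect of over 55% in size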
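Viability of the 2HG-overproducing fibrosarcoma line after 48 hours of compound exposure at 37 degrees C was determined by luminescence with CellTiter-Glo, and concentration-effect curves were then fitted and categorized.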
TDP1 cell CPT = DT40-hTDP1 cell growth loss with CPT; AID 686979; chicken DT40 Tdp1-/-;hTDP1 cells + 20 nM CPT, ATP luminescence, 48 h; Potency, µM (titrated, usually from 46.2 µM), inactives show at the highest dose activity change, negative = growth inhibition, actives largely listed as inhibitors; hit rate 12% among 420,000; note: potency is the fitted concentration of half-maximal effect; nearly all actives have a fitted effect of over 55% in size
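Chicken DT40 Tdp1-/- cells complemented with human TDP1, 400 cells/well, exposed to compounds plus 20 nM camptothecin for at least 48 h at 37 C; viability read as ATP content by CellTiter-Glo luminescence.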
IL-1B inflam inh = inflammasome signaling inhibition, IL-1 beta readout. activity change, % at 57.5 µM. AID 743279. hit rate 4.7% among 360,000. THP-1 LPS/ATP IL-1B secretion, AlphaLISA, 16 h; stronger effect = lower value; in the data active = activity change below about -50%; inconclusive = mostly about -30% to -49%
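THP-1 cells pretreated 1 hr with compounds (up to 57.5 uM final), then stimulated with LPS (250 ng/mL final) plus ATP (1.25 mM final); secreted IL-1B measured by AlphaLISA after 16 hr, decreased signal indicating inhibition.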
DT40 TDP1 no CPT = qHTS for Inhibitors of human tyrosyl-DNA phosphodiesterase 1 (TDP1): qHTS in cells in absence of CPT; DT40 Tdp1-/- hTDP1 cells, no CPT, ATP luminescence, 48 h; Potency, µM (top dose mostly 46.2 µM), for the others: top-dose activity change, negative = growth inhibition, usual class: inhibitors; hit rate 15% among 420,000; note: potency is the fitted concentration of half-maximal effect; nearly all actives have a fitted effect of over 55% in size
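DT40 Tdp1-/-;hTDP1 cells, no CPT (DMSO vehicle only), 400 cells/well; compounds pin-transferred; ≥48 hr, 37 °C; CellTiter-Glo 30 min RT dark, luminescence read.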
HT1080 IDH1KD tx = toxicity to HT-1080 IDH1 knockdown cells (counter line); Potency, µM (top dose mostly 46.1 µM), without a hit: at the highest dose activity, negative = toxicity, actives largely listed as cytotoxic; AID 686971; HT-1080 IDH1 knockdown viability, ATP luminescence, 48 h; hit rate 2% among 360,000;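 note: potency is the fitted concentration of half-maximal effect; 0% = DMSO wells and -100% = cell-free medium wells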
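Luminescent ATP read-out (CellTiter-Glo, 10 min at room temperature) after 48 h compound exposure at 37 °C gave viability of IDH1-knockdown HT-1080 cells. Activity was normalised to DMSO and cell-free wells, then fitted as concentration-response curves.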
An asterisk follows results filed as active; ? = inconclusive; . = not tested or not shown; ! = a repeat was not active; [ ] = another dose, or the depositor's remark. Most compounds without a hit are left out; they make up all but 19% or so of the library. Unless noted, calls come from the whole dose curve; as a rule, active = well fitted curve in the direction sought with a large enough effect; inconclusive = small, poorly fitted or top-dose-only effect, or another doubt; inactive = no such curve, though single readings can be large; an effect the other way counts as inactive or inconclusive. Unless noted, % is set by controls: 0 for no effect and ±100 for the full control effect.

SMILES | HT1080-NT tox | TDP1 cell CPT | IL-1B inflam inh | DT40 TDP1 no CPT | HT1080 IDH1KD tx
O=C(CCNC(=O)Cn1ccc2ccccc2c1=O)NCCCN1CCN(c2ccccc2F)CC1 | 2% | -24% | 1 | -10% | -2%
O=C(c1nnsc1S(=O)(=O)c1ccc(Cl)cc1)N1CCOCC1 | 15µM* | 2.3µM* | -106* | 2.9µM* | ?
CC1(C)CC(=O)C(/C=N/n2cnc3ccccc3c2=O)=C(O)C1 | 19% | -11% | 0 | -12% | 16%
COc1ccc(N2Cc3ccc(OC)c(OC)c3C2=O)cc1 | 2% | -4% | -13 | -7% | -12%
CC(C)c1cc(C(=O)OCC(=O)NC(=O)NCc2ccco2)c(O)c(C(C)C)c1 | 23µM* | ? | -86* | ? | 26µM*
CC(=O)N1c2ccc(S(=O)(=O)N3CCC(C(=O)NCc4ccc(C)cc4)CC3)cc2CC1C (stereo not drawn) | -1% | ? | 20 | -15% | 0%
Cc1cc(=O)nc2c3ccccc3n(C(C)C(=O)NCCN3CCOCC3)n12 (stereo not drawn) | -3% | 3% | -1 | 4% | 1%
Cc1ccc(C(=O)Cc2cc3ccccc3oc2=O)c(C)c1 | 0% | -5% | -14 | ? | 11%
Cc1ccc(-c2ccc(OC(=O)c3ccc(=O)[nH]c3)c(C)c2)cc1 | 4% | -17% | ? | -13% | 3%
C[C@@H]1COC(=O)[C@@H](Cc2ccc(F)cc2)C/C=C\C[C@@H](CC(=O)N(CCO)Cc2ccccc2)C(=O)N1 | 3% | ? | 1 | ? | 4%
COc1ccc(C2CC(=O)c3cnc(N4CCN(Cc5ccccc5)CC4)nc3C2)cc1 (stereo not drawn) | -11% | ? | -10 | 23µM* | -10%
CCC(=O)Nc1cccc(NC(=S)NC(=O)c2ccc(Cl)cc2)c1 | -8% | 18µM* | 11 | 15µM* | -3%
O=C(Nc1ccc(Br)c(Br)c1)C1CCCO1 (stereo not drawn) | 19% | -8% | ? | -8% | 22%
CC(C)CNC(=O)Cn1c(=O)c2c(ncn2CC(C)C)n(Cc2ccccc2)c1=O | -10% | -13% | 12 | 12% | 4%
CCOc1ccccc1N(C)C(=O)CCS(=O)(=O)c1ccc2c(c1)NC(=O)CO2 | 12% | -2% | 11 | 27% | -12%
O=C(NCC1CCCO1)C1CCN(S(=O)(=O)c2cccc3nonc23)CC1 (stereo not drawn) | 11% | -2% | -19 | -4% | 14%
O=C(COC(=O)c1ccccc1OCCOc1ccccc1)Nc1ccc(Br)cc1 | . | -6% | . | -1% | .
COCCn1c(SCC(=O)c2cc(C)n(C)c2C)nc2ccccc2c1=O | -16% | ? | ? | 13µM* | -17%
O=C(CN1C(=O)c2ccccc2S1(=O)=O)N1CCN(c2cccc(Cl)c2)CC1 | 11% | -22% | 5 | -26% | 10%
O=C(Nc1ccnn1C1CCN(Cc2ccccc2OC(F)F)CC1)c1cccnc1 | -11% | ? | 1 | ? | -4%
S=C(Nc1ccccc1)NC1CCN(Cc2ccccc2)CC1 | -6% | -19% | -27 | ? | -7%
Brc1ccc2ncnc(Nc3cccc4ccccc34)c2c1 | ? | ? | -80* | ? | ?
COc1ccc2cc(C(N)=O)/c(=N\NC(=O)c3ccccc3)oc2c1 | -1% | ? | ? | ? | -8%
COC(=O)CCC(=O)Nc1ccc(S(=O)(=O)N2CCc3ccccc32)cc1 | 8% | 5% | 15 | -11% | -1%
COc1cccc(N2CCN(C(=O)c3cc4c(=O)n(Cc5ccccc5)ccc4nc3C)CC2)c1 | ? | 16µM*! | 54 | ? | ?
SMILES | HT1080-NT tox | TDP1 cell CPT | IL-1B inflam inh | DT40 TDP1 no CPT | HT1080 IDH1KD tx
S=C(Nc1ccccc1Oc1ccccc1)NC1CCCC1 | 2% | ? | -9 | 18µM* | -2%
COc1ccc(S(=O)(=O)N2CCOCC2)cc1NC(=O)CSc1nnnn1C1CC1 | 8% | -10% | -2 | -9% | 8%
O=C(c1ccco1)N1CCN(c2ncnc3scc(-c4cccs4)c23)CC1 | 11µM* | 18µM* | -9 | 13µM* | 7.9µM*
CCC(=O)N(CCC(Cc1ccccc1)c1ccc2c(c1)OCO2)Cc1ccccc1F (stereo not drawn) | ? | 7.3µM* | -25 | 4.6µM* | ?
Cc1ccc(NC(=O)Cc2ccc3c(c2)OCCO3)cc1S(=O)(=O)N1CCCCC1 | -30% | -20% | -11 | ? | -11%
CC12CCC(O)CC1=CCC1C2CCC2(C)C3=NN=CC3CC12 (stereo not drawn) | ? | -17% | 54 | ? | 33µM*
Cn1c(C(=O)NC2CCCCC2)cc2c(=O)n(C)c3ccccc3c21 | 20% | ? | -6 | 16µM* | -1%
CC(=O)NC12CC3CC(C1)CC(C(=O)N1CCN(S(=O)(=O)c4ccc(C(C)C)cc4)CC1)(C3)C2 | 12% | ? | 15 | ? | 6%
CCC(=O)NCCc1sc2nc(-c3ccc(OC)cc3)nn2c1C | . | -25% | . | ? | .
Cc1ccccc1-c1cnc2c(c1)C(=O)N([C@@H](C)CO)C[C@@H](C)[C@H](CN(C)Cc1ccccc1F)O2 | -4% | ? | -22 | 16µM* | -5%
O=C(Nc1ccc2nc(N3CCOCC3)sc2c1)c1cc2ccccc2o1 | -7% | 23µM* | 45 | ? | -6%
COc1cc(OC)c2nc(-c3cc4c(c(OC)c3)OCCN(C(=O)CC3NC(=O)c5ccccc53)C4)cc(C)c2c1 (stereo not drawn) | . | ? | . | 23µM* | .
COc1cc(Cn2c3ccc(NC(=O)NCc4ccc(F)cc4)cc3c(=O)n2C)ccc1F | ? | 5.8µM* | 61 | 5.2µM* | ?
O=C(CNC(=S)N(CCCN1CCOCC1)Cc1cccs1)N1CCCC1 | 0% | 3% | 0 | -7% | -2%
O=C1N[C@@H](Cc2ccccc2)COC(=O)[C@@H](Cc2ccc(F)cc2)C/C=C\C[C@@H]1CC(=O)N(CCO)Cc1ccccc1 | ? | 23µM* | ? | 18µM* | ?
